Measured values from the supplement of paper PMC8728848.
The full list was thinned out, with the strongest signals kept by preference.

How the values were obtained:
Test in all cases: glycan array binding signal (z-score within array); higher = stronger binding
Conditions in all cases: glycan notation: IUPAC condensed, linker removed
[1] = target: Fuc(a1-2)Gal(b1-3)GlcNAc(b1-3)[Gal(b1-4)GlcNAc(b1-6)]Gal(b1-4)Glc
Procedure, shortened: (§1)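 Glycan array data came from 3228 arrays in the Consortium for Functional Glycomics database, and only arrays with an available protein sequence were kept. Glycan names were put into IUPAC-condensed notation, and columns mapping to the same glycan were averaged. The binding signal is a within-array Z-score, averaged across arrays of one protein sequence run at different concentrations or buffers and across linkers. A negative Z-score can be read as non-binding.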

[2] = target: Fuc(a1-2)Gal(b1-4)[Fuc(a1-3)]GlcNAc(b1-2)[Fuc(a1-2)Gal(b1-4)[Fuc(a1-3)]GlcNAc(b1-4)]Man(a1-3)[Fuc(a1-2)Gal(b1-4)[Fuc(a1-3)]GlcNAc(b1-2)Man(a1-6)]Man(b1-4)GlcNAc(b1-4)GlcNAc
Procedure, shortened: as §1

[3] = target: Fuc(a1-2)[Gal(a1-3)]Gal(b1-3)GalNAc
Procedure, shortened: as §1

[4] = target: Fuc(a1-2)[Gal(a1-3)]Gal(b1-3)GalNAc(b1-3)Gal(a1-4)Gal(b1-4)Glc
Procedure, shortened: as §1

[5] = target: Fuc(a1-2)[GalNAc(a1-3)]Gal(b1-3)GlcNAc(b1-2)Man(a1-3)[Fuc(a1-2)[GalNAc(a1-3)]Gal(b1-3)GlcNAc(b1-2)Man(a1-6)]Man(b1-4)GlcNAc(b1-4)GlcNAc
Procedure, shortened: as §1

[6] = target: Fuc(a1-2)[GalNAc(a1-3)]Gal(b1-4)GlcNAc(b1-2)Man(a1-3)[Fuc(a1-2)[GalNAc(a1-3)]Gal(b1-4)GlcNAc(b1-2)Man(a1-6)]Man(b1-4)GlcNAc(b1-4)GlcNAc
Procedure, shortened: as §1

[7] = target: Fuc(a1-3)[Gal(b1-4)]GlcNAc(b1-3)GalNAc
Procedure, shortened: as §1

[8] = target: Fuc(a1-3)[Gal(b1-4)]GlcNAc(b1-6)GalNAc
Procedure, shortened: as §1

[9] = target: Fuc(a1-3)[Gal3S(b1-4)]GlcNAc
Procedure, shortened: as §1

Fuc(a1-4)GlcNAc = target: Fuc(a1-4)GlcNAc
Procedure, shortened: as §1

Gal(a1-2)Gal = target: Gal(a1-2)Gal
Procedure, shortened: as §1

Gal(a1-3)Gal = target: Gal(a1-3)Gal
Procedure, shortened: as §1

Gal(a1-3)Gal(b1-3)GlcNAc = target: Gal(a1-3)Gal(b1-3)GlcNAc
Procedure, shortened: as §1

[10] = target: Gal(a1-3)Gal(b1-3)GlcNAc(b1-2)Man(a1-3)[Gal(a1-3)Gal(b1-3)GlcNAc(b1-2)Man(a1-6)]Man(b1-4)GlcNAc(b1-4)GlcNAc
Procedure, shortened: as §1

Gal(a1-3)Gal(b1-4)Glc = target: Gal(a1-3)Gal(b1-4)Glc
Procedure, shortened: as §1

[11] = target: Gal(b1-3)GalNAc(b1-4)Gal(b1-4)Glc
Procedure, shortened: as §1

[12] = target: Gal(b1-3)GlcNAc(b1-3)Gal(b1-4)GlcNAc
Procedure, shortened: as §1

[13] = target: Gal(b1-4)GlcNAc(b1-2)Man(a1-3)[GlcNAc(b1-2)Man(a1-6)]Man(b1-4)GlcNAc(b1-4)GlcNAc
Procedure, shortened: as §1

[14] = target: Gal(b1-4)GlcNAc(b1-2)Man(a1-3)[GlcNAc(b1-4)][Gal(b1-4)GlcNAc(b1-2)Man(a1-6)]Man(b1-4)GlcNAc(b1-4)GlcNAc
Procedure, shortened: as §1

[15] = target: Gal(b1-4)GlcNAc(b1-2)Man(a1-6)Man(b1-4)GlcNAc(b1-4)GlcNAc
Procedure, shortened: as §1

[16] = target: Gal(b1-4)GlcNAc(b1-2)Man(a1-6)[Man(a1-3)]Man(b1-4)GlcNAc(b1-4)GlcNAc
Procedure, shortened: as §1

[17] = target: Gal(b1-4)GlcNAc(b1-2)[Gal(b1-4)GlcNAc(b1-6)]Man(a1-6)[GlcNAc(b1-4)][Gal(b1-4)GlcNAc(b1-2)Man(a1-3)]Man(b1-4)GlcNAc(b1-4)GlcNAc
Procedure, shortened: as §1

[18] = target: Gal(b1-4)GlcNAc(b1-3)Gal(b1-4)GlcNAc(b1-2)[Gal(b1-4)GlcNAc(b1-3)Gal(b1-4)GlcNAc(b1-6)]Man(a1-6)[Gal(b1-4)GlcNAc(b1-3)Gal(b1-4)GlcNAc(b1-2)Man(a1-3)]Man(b1-4)GlcNAc(b1-4)GlcNAc
Procedure, shortened: as §1

[19] = target: Gal(b1-4)GlcNAc(b1-3)Gal(b1-4)GlcNAc(b1-2)[Gal(b1-4)GlcNAc(b1-3)Gal(b1-4)GlcNAc(b1-6)]Man(a1-6)[Gal(b1-4)GlcNAc(b1-3)Gal(b1-4)GlcNAc(b1-2)Man(a1-3)]Man(b1-4)GlcNAc(b1-4)[Fuc(a1-6)]GlcNAc
Procedure, shortened: as §1

[20] = target: Gal(b1-4)GlcNAc(b1-3)Gal(b1-4)GlcNAc(b1-3)Gal(b1-4)GlcNAc(b1-3)Gal(b1-4)GlcNAc(b1-3)Gal(b1-4)GlcNAc(b1-2)[Gal(b1-4)GlcNAc(b1-3)Gal(b1-4)GlcNAc(b1-3)Gal(b1-4)GlcNAc(b1-3)Gal(b1-4)GlcNAc(b1-3)Gal(b1-4)GlcNAc(b1-6)]Man(a1-6)[Gal(b1-4)GlcNAc(b1-3)Gal(b1-4)GlcNAc(b1-3)Gal(b1-4)GlcNAc(b1-3)Gal(b1-4)GlcNAc(b1-3)Gal(b1-4)GlcNAc(b1-2)Man(a1-3)]Man(b1-4)GlcNAc(b1-4)[Fuc(a1-6)]GlcNAc
Procedure, shortened: as §1

[21] = target: Gal3S(b1-4)[Fuc(a1-3)]GlcNAc
Procedure, shortened: as §1

Gal3S6S(b1-4)GlcNAc = target: Gal3S6S(b1-4)GlcNAc
Procedure, shortened: as §1

Gal6S(b1-4)GlcNAc6S = target: Gal6S(b1-4)GlcNAc6S
Procedure, shortened: as §1

[22] = target: Glc(a1-4)Glc(a1-4)Glc(a1-4)Glc
Procedure, shortened: as §1

GlcA(b1-3)GlcNAc = target: GlcA(b1-3)GlcNAc
Procedure, shortened: as §1

B1: rEtpA (Escherichia coli) (protein)
chain: MNRIYKLKFDKRRNELVVVSEITTGVGNAKATGSVEGEKSPRRGVRAMALSLLSGMMIMAHPAMSANLPTGGQIVAGSGSIQTPSGNQMNIHQNSQNMVANWNSFDIGKGNTVQFDQPSSSAVALNRVVGGGESQIMGNLKANGQVFLVNPNGVLFGEGASVSTSGFVASTRDIKNDDFMNRRYTFSGGQKAGAAIVNQGELTTNAGGYIVLAADRVSNSGTIRTPGGKTVLAASERITLQLDNGGLMSVQVTGDVVNALVENRGLVSARDGQVYLTALGRGMLMNTVLNVSGVVEASGMHRQDGNIVLDGGDSGVVHLSGTLQADNASGQGGKVVVQGKNILLDKGSNITATGGQGGGEVYVGGGWQGKDSNIRNADKVVMQGGARIDVSATQQGNGGTAVLWSDSYTNFHGQISAKGGETGGNGGRVETSSHGNLQAFGTVSASAKKGKAGNWLLDSADITIVNGSNVSKTETTQSPPHTQFAPTAAGSAVSNTSINNRLNNGTSVTILTHRTRTGTAQGGNITVNAAINKSNGSDVNLTLQAGGNITVNNSITSTEGKLNVNLSGARTSNGSITISNNANITTNGGDITVGTTNTSNRVNISINNTTLNASNGNIQLTGTGTDSGILFAGNNRLTASNIALTGNSTSGNAINLTGTATLNATNNITLTGSSTSGNAINLKGNNTLTASNITLTGESTSGNAINLTDTTGTTTLNATNNITMQGTRVQIKHSNITAGNFALNATVAGSEISNTTLTATNNINLAAKTNSASSGVYLKDARITSTNGSITANGTATANGKATHLDGNVTLNASNGRIKLTGNGHGSASGILFAGNNRLTASNIALTGNSTSGNAINLTGTATLNATNDITLTGSSTSGNAINLTGTATLNATNNITLTGSSTSGNAINLKGNNTLTASNITLTGESTSGNAINLTDTTGTTTLNATNNITMQGTRVQIKHSNITAGNFALNATVAGSEISNTTLTATNNINLAAKTNSASSGVYLKDARITSTNGSITANGTATANGKATHLDGNVTLNASNGRIKLTGNGHGSASGILFAGNNRLTASNIALTGNSTSGNAINLTGTATLNATNDITLTGSSTSGNAINLTGTATLNATNNITLTGSSTSGNAINLKGNNTLTASNITLTGESTSGNAINLTDTTGTTTLNATNNITMQGTRVQIKHSNITAGNFALNATVAGSEISNTTLTATNNINLAAKTNSASSGVYLKDARITSTNGSITANGTATANGKATHLDGNVTLNASNGRIKLTGNGHGSASGILFAGNNRLTASNIALTGNSTSGNAINLTGTATLNATNDITLTGSSTSGNAINLTGTATLNATNNITLTGSSTSGNAINLKGNNTLTASNITLTGESTSGNAINLTDTTGTTTLNATNNITMQGTRVQIKHSNITAGNFALNATVAGSEISNTTLTATNNINLAAKTNSASSGVYLKDARITSTNGSITTNGTATANGKATHLDGNVTLNASNGRIKLTGNGHGSASGILFAGNNRLTASNIALTGNSTSGNAINLTGTATLNATNDITLTGSSTSGNAINLTGTATLNATNNITLTGSSTSGNAINLKGNNTLTASNITLTGESTSGNAINLTDTTGTTTLNATNNITMQGTRVQIKHSNITAGNFALNATVAGSEISNTTLTATNNINLAAKTNSASSGVYLKDARITSTNGSITANGTAPANDNATYLDGNVTLNASNGSIKLTGNGNGSTSGILFAGNNTLTASNITLTGNSEVYWQKLGPEQKLISEEDLNSAVDHHHHHH
glycan array binding signal (z-score) [1]: -0.058
glycan array binding signal (z-score) [2]: -0.225
glycan array binding signal (z-score) [3]: 0.413
glycan array binding signal (z-score) [4]: -0.241
glycan array binding signal (z-score) [5]: -0.328
glycan array binding signal (z-score) [6]: -0.09
glycan array binding signal (z-score) [7]: -0.358
glycan array binding signal (z-score) [8]: -0.192
glycan array binding signal (z-score) [9]: -0.102
glycan array binding signal (z-score) (Fuc(a1-4)GlcNAc): 2.8
glycan array binding signal (z-score) (Gal(a1-2)Gal): 0.054
glycan array binding signal (z-score) (Gal(a1-3)Gal): 2.11
glycan array binding signal (z-score) (Gal(a1-3)Gal(b1-3)GlcNAc): 1.87
glycan array binding signal (z-score) [10]: 0.182
glycan array binding signal (z-score) (Gal(a1-3)Gal(b1-4)Glc): -0.179
glycan array binding signal (z-score) [11]: -0.272
glycan array binding signal (z-score) [12]: -0.457
glycan array binding signal (z-score) [13]: -0.408
glycan array binding signal (z-score) [14]: -0.274
glycan array binding signal (z-score) [15]: -0.376
glycan array binding signal (z-score) [16]: 0.021
glycan array binding signal (z-score) [17]: -0.309
glycan array binding signal (z-score) [18]: -0.106
glycan array binding signal (z-score) [19]: -0.356
glycan array binding signal (z-score) [20]: -0.351
glycan array binding signal (z-score) [21]: -0.202
glycan array binding signal (z-score) (Gal3S6S(b1-4)GlcNAc): -0.028
glycan array binding signal (z-score) (Gal6S(b1-4)GlcNAc6S): 0.353
glycan array binding signal (z-score) [22]: 1.05
glycan array binding signal (z-score) (GlcA(b1-3)GlcNAc): -0.337
